This is an account of results in ChEMBL document CHEMBL2218924, “A broad activity screen in support of a chemogenomic map for kinase signalling research and drug discovery” (Biochem J, 2013).

Test [1] has as its target Tyrosine-protein kinase SYK (Homo sapiens) (UniProt P43405). To be noted: at 10 µM.
Test [2] concerns the target T1, Mitogen-activated protein kinase kinase kinase 7 (Homo sapiens) (UniProt O43318).
T1 sequence (whole entry): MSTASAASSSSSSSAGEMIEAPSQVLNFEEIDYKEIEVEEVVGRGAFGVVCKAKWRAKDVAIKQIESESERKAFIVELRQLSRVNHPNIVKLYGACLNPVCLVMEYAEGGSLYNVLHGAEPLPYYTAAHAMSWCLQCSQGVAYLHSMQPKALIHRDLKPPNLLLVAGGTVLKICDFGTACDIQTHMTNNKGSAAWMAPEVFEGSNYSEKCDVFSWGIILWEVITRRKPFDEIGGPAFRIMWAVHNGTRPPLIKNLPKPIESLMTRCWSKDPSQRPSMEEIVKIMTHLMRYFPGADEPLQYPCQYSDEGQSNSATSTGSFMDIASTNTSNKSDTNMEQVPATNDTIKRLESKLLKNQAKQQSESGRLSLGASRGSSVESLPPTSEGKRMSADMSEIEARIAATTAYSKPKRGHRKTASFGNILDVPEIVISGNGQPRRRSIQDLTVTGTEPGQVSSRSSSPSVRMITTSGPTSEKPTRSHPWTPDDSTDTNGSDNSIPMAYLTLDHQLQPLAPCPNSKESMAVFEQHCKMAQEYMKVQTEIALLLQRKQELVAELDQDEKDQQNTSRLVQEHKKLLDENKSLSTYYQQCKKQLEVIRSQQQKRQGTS
To be noted: at 1 µM.

In test [3] the target is T1, Mitogen-activated protein kinase kinase kinase 7 (Homo sapiens). To be noted: at 10 µM.
Test [4] deals with T2, Serine/threonine-protein kinase TAO1 (Homo sapiens) (UniProt Q7L7X3).
T2 sequence (whole entry): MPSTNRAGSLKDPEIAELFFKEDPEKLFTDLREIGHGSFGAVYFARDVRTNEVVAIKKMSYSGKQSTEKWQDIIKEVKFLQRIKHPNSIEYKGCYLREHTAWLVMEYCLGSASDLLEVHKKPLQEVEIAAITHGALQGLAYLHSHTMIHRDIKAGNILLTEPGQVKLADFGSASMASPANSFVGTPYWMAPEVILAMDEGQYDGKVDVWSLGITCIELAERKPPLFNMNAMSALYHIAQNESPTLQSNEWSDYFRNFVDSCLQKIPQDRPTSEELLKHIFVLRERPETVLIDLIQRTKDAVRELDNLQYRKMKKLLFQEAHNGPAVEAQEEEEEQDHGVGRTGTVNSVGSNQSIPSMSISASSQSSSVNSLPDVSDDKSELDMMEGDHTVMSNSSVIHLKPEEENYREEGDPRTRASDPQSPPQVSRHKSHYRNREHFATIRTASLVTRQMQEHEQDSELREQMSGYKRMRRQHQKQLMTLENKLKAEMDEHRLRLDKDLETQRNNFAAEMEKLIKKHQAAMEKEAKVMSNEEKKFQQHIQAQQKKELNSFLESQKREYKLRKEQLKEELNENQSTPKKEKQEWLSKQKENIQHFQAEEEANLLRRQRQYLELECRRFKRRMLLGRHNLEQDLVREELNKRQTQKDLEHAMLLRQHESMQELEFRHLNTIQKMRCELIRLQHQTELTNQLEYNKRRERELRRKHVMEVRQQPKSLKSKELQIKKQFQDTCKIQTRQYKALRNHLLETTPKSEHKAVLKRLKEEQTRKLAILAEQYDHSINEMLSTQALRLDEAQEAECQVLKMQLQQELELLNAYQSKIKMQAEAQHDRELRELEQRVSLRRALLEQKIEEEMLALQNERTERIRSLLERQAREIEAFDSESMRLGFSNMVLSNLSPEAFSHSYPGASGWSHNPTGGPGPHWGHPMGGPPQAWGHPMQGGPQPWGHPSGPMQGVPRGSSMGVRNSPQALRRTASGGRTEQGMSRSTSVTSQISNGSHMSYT
The conditions noted are these: at 1 µM.

The target in test [5] is T2, Serine/threonine-protein kinase TAO1 (Homo sapiens). To be noted: at 10 µM.
The target of test [6] is T3, Serine/threonine-protein kinase TAO2 (Homo sapiens) (UniProt Q9UL54).
T3 sequence (whole entry): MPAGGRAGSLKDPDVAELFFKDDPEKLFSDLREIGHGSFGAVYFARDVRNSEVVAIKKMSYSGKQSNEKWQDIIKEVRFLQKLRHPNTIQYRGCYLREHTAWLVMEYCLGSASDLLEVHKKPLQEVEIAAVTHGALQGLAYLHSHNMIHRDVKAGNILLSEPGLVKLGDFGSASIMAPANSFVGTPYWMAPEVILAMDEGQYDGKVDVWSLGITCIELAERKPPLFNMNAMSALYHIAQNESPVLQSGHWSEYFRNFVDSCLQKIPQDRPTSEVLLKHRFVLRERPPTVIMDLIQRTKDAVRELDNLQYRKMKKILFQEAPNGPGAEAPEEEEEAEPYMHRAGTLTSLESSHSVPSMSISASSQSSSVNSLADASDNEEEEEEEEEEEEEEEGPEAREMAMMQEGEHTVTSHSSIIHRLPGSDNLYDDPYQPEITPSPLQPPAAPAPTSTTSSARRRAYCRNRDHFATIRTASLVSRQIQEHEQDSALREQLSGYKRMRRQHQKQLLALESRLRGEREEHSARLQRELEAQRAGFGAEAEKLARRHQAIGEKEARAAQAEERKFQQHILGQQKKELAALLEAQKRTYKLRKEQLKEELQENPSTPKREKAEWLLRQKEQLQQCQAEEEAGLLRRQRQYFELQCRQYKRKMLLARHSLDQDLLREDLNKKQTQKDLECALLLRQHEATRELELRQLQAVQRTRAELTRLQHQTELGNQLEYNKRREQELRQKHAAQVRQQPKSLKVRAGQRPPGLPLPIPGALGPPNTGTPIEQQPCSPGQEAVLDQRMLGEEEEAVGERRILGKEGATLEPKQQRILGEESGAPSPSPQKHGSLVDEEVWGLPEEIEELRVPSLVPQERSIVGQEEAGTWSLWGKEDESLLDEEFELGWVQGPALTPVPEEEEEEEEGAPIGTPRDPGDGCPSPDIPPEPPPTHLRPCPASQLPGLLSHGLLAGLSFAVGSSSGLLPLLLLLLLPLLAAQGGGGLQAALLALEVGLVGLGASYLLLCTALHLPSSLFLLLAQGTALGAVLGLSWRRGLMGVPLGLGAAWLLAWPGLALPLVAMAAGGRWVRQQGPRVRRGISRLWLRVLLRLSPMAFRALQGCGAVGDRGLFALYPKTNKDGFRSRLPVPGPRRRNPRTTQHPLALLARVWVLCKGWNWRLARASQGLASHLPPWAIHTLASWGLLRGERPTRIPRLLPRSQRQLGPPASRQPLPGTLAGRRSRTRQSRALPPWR
To be noted: at 1 µM.

Test [7] deals with T3, Serine/threonine-protein kinase TAO2 (Homo sapiens). To be noted: at 10 µM.
In test [8] the target is T4, Serine/threonine-protein kinase TAO3 (Homo sapiens) (UniProt Q9H2K8).
T4 sequence (whole entry): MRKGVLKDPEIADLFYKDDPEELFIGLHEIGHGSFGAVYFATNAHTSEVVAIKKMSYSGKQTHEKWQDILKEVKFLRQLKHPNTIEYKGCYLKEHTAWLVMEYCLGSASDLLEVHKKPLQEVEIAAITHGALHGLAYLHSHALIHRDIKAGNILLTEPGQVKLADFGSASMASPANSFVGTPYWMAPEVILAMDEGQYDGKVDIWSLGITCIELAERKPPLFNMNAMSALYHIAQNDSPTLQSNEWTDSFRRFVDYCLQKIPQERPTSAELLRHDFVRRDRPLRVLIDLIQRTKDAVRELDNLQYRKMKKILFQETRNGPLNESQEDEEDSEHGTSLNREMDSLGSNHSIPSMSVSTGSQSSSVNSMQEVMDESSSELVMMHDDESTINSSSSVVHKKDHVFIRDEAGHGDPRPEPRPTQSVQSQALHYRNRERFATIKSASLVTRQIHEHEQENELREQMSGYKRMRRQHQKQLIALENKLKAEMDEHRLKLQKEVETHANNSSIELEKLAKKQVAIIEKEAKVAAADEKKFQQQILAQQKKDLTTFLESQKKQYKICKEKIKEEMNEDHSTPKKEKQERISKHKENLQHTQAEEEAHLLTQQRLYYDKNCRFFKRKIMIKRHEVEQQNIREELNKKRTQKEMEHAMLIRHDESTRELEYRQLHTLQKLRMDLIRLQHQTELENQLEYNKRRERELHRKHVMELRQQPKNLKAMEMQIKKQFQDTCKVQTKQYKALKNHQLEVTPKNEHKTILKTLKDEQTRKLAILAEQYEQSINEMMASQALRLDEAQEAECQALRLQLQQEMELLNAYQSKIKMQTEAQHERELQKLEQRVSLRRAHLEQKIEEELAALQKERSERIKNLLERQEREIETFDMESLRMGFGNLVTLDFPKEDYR
To be noted: at 1 µM.

For test [9], the target named is T4, Serine/threonine-protein kinase TAO3 (Homo sapiens). To be noted: at 10 µM.
Test [10] has as its target T5, Serine/threonine-protein kinase TBK1 (Homo sapiens) (UniProt Q9UHD2).
T5 sequence (whole entry): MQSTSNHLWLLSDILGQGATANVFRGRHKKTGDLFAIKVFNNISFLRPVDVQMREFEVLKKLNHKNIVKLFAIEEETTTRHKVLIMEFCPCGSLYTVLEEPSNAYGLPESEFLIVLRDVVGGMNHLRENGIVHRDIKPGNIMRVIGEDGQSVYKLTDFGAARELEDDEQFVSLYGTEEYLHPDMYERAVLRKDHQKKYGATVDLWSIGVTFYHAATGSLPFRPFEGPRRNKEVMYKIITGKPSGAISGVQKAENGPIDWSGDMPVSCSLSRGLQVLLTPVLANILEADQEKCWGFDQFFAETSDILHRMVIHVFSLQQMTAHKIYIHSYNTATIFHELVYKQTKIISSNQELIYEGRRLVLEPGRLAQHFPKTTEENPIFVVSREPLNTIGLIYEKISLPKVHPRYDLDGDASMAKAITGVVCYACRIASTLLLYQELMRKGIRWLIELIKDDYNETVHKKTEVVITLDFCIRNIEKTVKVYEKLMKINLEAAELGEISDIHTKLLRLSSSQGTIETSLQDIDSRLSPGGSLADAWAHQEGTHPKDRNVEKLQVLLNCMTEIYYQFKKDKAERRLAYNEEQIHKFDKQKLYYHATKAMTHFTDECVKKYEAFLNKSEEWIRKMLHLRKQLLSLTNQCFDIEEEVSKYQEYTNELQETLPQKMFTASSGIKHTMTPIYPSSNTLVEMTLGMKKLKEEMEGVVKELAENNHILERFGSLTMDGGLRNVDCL
The conditions noted are these: at 1 µM.

Test [11] addresses T5, Serine/threonine-protein kinase TBK1 (Homo sapiens). To be noted: at 10 µM.
The target in test [12] is T6, TGF-beta receptor type-1 (Homo sapiens) (UniProt P36897).
T6 sequence (whole entry): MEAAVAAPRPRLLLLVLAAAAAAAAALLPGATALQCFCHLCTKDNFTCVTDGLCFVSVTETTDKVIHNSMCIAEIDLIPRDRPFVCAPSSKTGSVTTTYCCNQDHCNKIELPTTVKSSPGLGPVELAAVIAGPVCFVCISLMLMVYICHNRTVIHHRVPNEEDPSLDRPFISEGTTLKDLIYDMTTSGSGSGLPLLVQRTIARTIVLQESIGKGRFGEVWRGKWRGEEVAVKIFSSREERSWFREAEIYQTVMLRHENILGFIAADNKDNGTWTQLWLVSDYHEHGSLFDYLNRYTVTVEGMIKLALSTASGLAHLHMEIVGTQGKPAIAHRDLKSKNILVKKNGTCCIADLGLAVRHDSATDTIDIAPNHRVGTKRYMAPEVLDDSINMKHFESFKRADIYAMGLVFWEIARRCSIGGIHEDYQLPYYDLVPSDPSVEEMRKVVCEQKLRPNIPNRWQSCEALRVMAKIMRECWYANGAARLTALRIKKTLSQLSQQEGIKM
To be noted: at 1 µM.

Test [13] has as its target T6, TGF-beta receptor type-1 (Homo sapiens). To be noted: at 10 µM.
Test [14] deals with T7, Inhibitor of nuclear factor kappa-B kinase subunit beta (Homo sapiens) (UniProt O14920).
T7 sequence (whole entry): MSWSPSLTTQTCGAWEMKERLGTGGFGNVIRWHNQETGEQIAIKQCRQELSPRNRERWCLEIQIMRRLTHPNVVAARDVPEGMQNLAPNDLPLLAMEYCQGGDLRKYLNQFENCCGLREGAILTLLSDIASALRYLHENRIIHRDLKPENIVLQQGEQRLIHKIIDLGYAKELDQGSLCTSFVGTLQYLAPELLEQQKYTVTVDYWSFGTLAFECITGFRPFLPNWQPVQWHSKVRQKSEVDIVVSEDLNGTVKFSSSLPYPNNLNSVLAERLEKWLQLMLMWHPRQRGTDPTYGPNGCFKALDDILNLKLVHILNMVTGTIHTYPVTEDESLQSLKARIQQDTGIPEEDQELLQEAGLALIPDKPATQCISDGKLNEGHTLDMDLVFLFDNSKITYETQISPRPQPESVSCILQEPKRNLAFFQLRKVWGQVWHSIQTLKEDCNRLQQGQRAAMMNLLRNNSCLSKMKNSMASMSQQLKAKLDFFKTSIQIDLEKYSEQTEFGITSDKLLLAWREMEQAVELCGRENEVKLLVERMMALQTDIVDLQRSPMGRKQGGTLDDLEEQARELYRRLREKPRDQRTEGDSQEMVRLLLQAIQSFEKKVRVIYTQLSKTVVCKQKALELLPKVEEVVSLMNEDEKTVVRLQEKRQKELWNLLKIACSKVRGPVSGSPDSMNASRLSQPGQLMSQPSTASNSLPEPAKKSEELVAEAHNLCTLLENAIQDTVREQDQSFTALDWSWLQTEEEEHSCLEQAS
The conditions noted are these: at 1 µM.

Test [15] has as its target T7, Inhibitor of nuclear factor kappa-B kinase subunit beta (Homo sapiens). To be noted: at 10 µM.
The target of test [16] is Insulin receptor (Homo sapiens) (UniProt P06213). To be noted: at 1 µM.
Chain of Insulin receptor (Homo sapiens) (P06213 28-758 limits assumed): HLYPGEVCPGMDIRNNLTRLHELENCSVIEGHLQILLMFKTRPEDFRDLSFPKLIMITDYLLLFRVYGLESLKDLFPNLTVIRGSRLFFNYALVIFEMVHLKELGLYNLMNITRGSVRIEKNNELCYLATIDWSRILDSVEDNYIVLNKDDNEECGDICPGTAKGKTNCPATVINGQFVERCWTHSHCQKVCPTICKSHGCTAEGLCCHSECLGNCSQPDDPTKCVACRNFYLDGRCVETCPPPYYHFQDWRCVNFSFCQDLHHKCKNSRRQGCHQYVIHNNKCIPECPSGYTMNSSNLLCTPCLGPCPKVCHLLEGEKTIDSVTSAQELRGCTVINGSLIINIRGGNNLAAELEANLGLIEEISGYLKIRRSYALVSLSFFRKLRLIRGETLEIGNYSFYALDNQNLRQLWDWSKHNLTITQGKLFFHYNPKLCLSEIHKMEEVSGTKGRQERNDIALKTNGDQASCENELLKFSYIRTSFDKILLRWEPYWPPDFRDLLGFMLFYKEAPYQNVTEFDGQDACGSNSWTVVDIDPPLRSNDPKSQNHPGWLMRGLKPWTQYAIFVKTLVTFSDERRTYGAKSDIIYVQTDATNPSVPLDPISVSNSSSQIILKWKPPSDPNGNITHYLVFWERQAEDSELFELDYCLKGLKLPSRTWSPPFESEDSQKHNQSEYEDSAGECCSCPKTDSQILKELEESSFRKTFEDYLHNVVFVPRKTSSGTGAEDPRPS
Chain of Insulin receptor (Homo sapiens) (P06213 763-1382 limits assumed): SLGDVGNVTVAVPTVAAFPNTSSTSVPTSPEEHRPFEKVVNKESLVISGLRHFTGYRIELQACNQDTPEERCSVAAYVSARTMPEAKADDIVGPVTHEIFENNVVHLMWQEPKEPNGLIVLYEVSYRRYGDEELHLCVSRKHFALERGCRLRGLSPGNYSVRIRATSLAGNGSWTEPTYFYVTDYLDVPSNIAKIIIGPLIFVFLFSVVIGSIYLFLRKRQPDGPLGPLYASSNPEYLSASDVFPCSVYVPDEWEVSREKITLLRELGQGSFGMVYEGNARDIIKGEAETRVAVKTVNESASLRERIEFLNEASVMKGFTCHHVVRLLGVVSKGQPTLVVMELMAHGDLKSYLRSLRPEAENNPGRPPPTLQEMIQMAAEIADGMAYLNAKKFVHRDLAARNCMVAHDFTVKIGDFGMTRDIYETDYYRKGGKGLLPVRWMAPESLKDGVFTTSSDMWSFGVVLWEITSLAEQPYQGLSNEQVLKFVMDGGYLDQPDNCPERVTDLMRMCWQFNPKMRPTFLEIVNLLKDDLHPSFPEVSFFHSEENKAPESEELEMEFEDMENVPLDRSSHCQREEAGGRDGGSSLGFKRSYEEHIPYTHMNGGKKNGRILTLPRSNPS

Each structure is given as a SMILES string.

With `O=c1cc(N2CCOCC2)oc2c1ccc1ccccc12`, the residual activity in [1] stood at 94%; in test [2], 93%; in test [3], 90%; in [4] it was 102%; in [5] it was 87%; in test [6] it was 98%. Also, the residual activity turned out to be 96% in test [7]; 98% in test [8]; 95% in test [9]; 77% in test [10]; 71% in test [11]; 89% in [12]. In addition, the residual activity in test [13] is 88%; in test [14], 96%; in test [15], 94%; in test [16] it was 108%.
